# Assay results from paper PMC7862700, “An all-to-all approach to the identification of sequence-specific readers for epigenetic DNA modifications on cytosine”.
# Legend:
# Experiment in all cases: DAPPL (digital affinity profiling via proximity ligation, sequencing); 10 mM Tris-HCl pH 7.5, 50 mM NaCl, 1 mM DTT, 4% glycerol, room temperature, 30 min; GST-TFs on glutathione beads, 16-mer random dsDNA library, 0.1% formaldehyde crosslink after washing; high values mean tight binding
# [1] = target: T1, FLI1 (Homo sapiens, UniProt Q01543 1-452); settings: protein: recombinant; tags: N-terminal GST; dsDNA, one strand shown
# T1 sequence: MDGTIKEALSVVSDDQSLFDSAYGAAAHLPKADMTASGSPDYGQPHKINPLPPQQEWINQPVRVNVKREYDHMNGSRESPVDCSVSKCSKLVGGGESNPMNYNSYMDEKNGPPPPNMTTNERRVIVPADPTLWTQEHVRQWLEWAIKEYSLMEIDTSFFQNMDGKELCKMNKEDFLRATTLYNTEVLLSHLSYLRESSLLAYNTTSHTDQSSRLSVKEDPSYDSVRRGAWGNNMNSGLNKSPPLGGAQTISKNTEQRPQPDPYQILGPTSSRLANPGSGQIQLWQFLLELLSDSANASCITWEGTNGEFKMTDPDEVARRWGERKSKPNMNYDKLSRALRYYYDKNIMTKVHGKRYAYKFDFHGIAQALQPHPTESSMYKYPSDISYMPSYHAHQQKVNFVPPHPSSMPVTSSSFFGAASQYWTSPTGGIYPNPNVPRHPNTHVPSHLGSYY
# Method in brief: (§1)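 In yeast, human transcription factors were expressed with a GST fusion, then pulled down on glutathione beads and given DNA barcodes. Pooled with a tag-only sample, they were exposed to 200 nmole of a 16-mer random double-stranded DNA library (Tris/NaCl/DTT/glycerol buffer, room temperature, 30 min), washed, crosslinked with 0.1% formaldehyde, proximity-ligated using BsaI/T4 ligase for 1 h at 37 °C, PCR-amplified and read on an Illumina NextSeq500. Each hexamer's frequency of reads for a factor, divided by the matching frequency for the tag-only sample, gives the binding signal.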
# [2] = target: T2, ELK1 (Homo sapiens, UniProt P19419 1-428); settings: protein: recombinant; tags: N-terminal GST; dsDNA, one strand shown
# T2 sequence: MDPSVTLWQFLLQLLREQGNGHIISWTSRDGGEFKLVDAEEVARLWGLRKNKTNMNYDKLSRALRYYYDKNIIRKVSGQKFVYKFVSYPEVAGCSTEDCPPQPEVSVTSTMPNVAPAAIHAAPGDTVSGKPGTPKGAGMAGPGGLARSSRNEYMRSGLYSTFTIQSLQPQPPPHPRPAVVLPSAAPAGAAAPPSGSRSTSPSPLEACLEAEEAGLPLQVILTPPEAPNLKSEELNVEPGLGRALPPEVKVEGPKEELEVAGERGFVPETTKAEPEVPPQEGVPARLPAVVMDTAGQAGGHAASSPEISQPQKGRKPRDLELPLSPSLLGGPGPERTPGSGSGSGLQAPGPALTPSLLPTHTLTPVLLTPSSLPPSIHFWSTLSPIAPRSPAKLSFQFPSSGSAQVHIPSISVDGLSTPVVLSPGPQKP
# Method in brief: as §1
# [3] = target: T3, GABPA (Homo sapiens, UniProt Q06546 1-454); settings: protein: recombinant; tags: N-terminal GST; dsDNA, one strand shown
# T3 sequence: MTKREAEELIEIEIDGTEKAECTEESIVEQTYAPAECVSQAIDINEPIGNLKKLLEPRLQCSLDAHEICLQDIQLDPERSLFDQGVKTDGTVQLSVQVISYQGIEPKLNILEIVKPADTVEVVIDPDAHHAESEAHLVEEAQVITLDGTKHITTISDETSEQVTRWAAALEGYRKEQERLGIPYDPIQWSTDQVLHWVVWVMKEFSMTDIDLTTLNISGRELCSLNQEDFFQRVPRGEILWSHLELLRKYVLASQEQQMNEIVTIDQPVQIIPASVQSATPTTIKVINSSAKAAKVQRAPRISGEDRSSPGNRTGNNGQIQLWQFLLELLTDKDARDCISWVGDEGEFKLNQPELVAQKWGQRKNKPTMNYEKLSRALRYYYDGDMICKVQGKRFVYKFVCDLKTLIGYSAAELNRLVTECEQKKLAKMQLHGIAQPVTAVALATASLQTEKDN
# Method in brief: as §1
# [4] = target: T4, ERG (Homo sapiens, UniProt P11308 1-479); settings: protein: recombinant; tags: N-terminal GST; dsDNA, one strand shown
# T4 sequence: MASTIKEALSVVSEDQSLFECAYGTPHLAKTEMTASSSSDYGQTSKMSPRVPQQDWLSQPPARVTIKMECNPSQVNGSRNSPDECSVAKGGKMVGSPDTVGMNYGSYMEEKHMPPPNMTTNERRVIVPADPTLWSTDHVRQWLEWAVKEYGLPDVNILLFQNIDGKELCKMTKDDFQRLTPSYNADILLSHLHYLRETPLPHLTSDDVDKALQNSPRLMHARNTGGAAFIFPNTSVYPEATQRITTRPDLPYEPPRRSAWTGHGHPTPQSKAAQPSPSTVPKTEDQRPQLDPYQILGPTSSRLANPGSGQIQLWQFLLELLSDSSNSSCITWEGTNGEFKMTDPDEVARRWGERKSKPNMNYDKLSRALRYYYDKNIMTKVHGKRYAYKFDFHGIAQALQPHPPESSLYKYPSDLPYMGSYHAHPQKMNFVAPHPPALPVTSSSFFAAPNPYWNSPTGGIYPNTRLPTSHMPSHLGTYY
# Method in brief: as §1
# [5] = target: ELF1 (Homo sapiens, UniProt P32519 1-619); settings: protein: recombinant; tags: N-terminal GST; dsDNA, one strand shown
# Sequence of ELF1 (P32519 whole entry): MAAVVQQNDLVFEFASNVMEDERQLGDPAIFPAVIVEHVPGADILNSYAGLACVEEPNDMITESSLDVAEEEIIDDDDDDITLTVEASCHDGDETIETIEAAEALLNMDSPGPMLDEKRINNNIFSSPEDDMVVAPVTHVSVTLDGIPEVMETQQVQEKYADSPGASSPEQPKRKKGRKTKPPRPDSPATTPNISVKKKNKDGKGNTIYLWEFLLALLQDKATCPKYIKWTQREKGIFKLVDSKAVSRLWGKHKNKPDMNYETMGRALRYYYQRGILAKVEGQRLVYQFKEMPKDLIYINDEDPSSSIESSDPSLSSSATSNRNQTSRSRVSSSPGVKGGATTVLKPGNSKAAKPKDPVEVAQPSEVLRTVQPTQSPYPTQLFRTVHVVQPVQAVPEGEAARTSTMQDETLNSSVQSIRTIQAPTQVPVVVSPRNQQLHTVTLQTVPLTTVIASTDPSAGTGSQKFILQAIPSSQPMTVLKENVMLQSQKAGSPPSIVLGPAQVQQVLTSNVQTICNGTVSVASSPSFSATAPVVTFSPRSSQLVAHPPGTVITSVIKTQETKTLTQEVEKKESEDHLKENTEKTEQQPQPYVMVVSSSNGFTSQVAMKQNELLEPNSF
# Method in brief: as §1
# [6] = target: T5, EHF (Homo sapiens, UniProt Q9NZC4 1-300); settings: protein: recombinant; tags: N-terminal GST; dsDNA, one strand shown
# T5 sequence: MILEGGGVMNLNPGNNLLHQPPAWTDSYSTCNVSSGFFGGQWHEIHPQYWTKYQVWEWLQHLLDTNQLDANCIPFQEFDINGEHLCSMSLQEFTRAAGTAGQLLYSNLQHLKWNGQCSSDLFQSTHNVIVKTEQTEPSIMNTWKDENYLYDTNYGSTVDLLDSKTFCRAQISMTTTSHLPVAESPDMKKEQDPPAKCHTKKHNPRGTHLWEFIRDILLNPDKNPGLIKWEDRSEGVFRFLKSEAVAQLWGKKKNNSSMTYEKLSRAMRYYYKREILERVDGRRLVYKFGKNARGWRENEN
# Method in brief: as §1
# [7] = target: SPI1 (Homo sapiens, UniProt P17947 1-270); settings: protein: recombinant; tags: N-terminal GST; dsDNA, one strand shown
# Method in brief: as §1
# [8] = target: SPIB (Homo sapiens, UniProt Q01892 1-262); settings: protein: recombinant; tags: N-terminal GST; dsDNA, one strand shown
# Sequence of SPIB (Q01892 whole entry): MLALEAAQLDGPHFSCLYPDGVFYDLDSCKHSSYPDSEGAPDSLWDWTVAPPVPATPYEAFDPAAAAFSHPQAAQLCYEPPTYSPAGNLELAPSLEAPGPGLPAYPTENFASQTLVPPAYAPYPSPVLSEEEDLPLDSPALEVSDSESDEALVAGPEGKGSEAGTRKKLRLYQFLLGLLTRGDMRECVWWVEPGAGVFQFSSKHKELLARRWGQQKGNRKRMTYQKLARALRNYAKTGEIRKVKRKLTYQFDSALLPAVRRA
# Method in brief: as §1
# [9] = target: T6, ELK3 (Homo sapiens, UniProt P41970 1-407); settings: protein: recombinant; tags: N-terminal GST; dsDNA, one strand shown
# T6 sequence: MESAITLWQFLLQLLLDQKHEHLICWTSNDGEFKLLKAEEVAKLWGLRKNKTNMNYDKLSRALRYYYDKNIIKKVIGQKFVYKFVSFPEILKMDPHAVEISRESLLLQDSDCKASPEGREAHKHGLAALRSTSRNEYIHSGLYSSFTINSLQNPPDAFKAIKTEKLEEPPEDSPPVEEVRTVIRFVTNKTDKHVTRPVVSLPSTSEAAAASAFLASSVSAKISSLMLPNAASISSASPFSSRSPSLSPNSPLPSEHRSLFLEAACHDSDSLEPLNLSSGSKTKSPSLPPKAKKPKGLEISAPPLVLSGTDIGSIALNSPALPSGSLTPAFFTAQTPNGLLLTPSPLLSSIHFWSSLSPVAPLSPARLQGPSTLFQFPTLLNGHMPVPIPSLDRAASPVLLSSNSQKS
# Method in brief: as §1
# [10] = target: T7, FEV (Homo sapiens, UniProt Q99581 1-238); settings: protein: recombinant; tags: N-terminal GST; dsDNA, one strand shown
# T7 sequence: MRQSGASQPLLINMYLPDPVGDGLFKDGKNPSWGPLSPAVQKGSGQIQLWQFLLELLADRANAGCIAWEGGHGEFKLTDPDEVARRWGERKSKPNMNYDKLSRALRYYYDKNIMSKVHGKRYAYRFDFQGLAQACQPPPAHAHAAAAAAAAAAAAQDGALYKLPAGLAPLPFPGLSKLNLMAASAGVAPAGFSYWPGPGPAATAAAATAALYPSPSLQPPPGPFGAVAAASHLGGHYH
# Method in brief: as §1
# [11] = target: ETV5 (Homo sapiens, UniProt P41161 1-510); settings: protein: recombinant; tags: N-terminal GST; dsDNA, one strand shown
# Sequence of ETV5 (P41161 whole entry): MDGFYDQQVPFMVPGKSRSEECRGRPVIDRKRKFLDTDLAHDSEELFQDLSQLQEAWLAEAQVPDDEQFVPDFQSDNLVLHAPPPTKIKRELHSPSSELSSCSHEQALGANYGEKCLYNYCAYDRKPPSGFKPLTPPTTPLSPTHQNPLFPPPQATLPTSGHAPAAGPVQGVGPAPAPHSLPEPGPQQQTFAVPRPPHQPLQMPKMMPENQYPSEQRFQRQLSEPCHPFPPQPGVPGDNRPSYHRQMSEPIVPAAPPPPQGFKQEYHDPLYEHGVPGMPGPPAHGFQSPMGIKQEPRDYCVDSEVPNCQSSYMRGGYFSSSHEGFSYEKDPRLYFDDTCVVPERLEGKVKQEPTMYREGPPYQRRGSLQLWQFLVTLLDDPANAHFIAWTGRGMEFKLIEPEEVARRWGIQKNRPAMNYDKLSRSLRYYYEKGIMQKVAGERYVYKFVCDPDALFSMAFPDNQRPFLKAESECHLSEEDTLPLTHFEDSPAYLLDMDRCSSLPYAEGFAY
# Method in brief: as §1
# [12] = target: HSF1 (Homo sapiens, UniProt Q00613 1-529); settings: protein: recombinant; tags: N-terminal GST; chain copies: 3; dsDNA, one strand shown
# Sequence of HSF1 (Q00613 whole entry): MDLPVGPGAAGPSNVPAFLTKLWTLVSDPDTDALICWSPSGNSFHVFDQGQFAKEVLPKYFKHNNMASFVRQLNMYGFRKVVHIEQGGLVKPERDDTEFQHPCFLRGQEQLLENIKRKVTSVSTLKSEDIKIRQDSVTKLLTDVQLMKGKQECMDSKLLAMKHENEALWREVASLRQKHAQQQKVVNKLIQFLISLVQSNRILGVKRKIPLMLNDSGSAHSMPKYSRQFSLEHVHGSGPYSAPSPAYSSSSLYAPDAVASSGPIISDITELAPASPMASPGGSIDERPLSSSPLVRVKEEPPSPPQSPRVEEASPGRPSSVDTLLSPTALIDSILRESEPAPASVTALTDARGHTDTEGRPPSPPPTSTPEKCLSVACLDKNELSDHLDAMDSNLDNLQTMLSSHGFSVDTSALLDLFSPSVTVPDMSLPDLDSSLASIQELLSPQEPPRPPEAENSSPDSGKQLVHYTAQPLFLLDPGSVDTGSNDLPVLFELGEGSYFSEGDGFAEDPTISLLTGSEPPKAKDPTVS
# Method in brief: as §1
# [13] = target: T8, SPIC (Homo sapiens, UniProt Q8N5J4 1-248); settings: protein: recombinant; tags: N-terminal GST; dsDNA, one strand shown
# T8 sequence: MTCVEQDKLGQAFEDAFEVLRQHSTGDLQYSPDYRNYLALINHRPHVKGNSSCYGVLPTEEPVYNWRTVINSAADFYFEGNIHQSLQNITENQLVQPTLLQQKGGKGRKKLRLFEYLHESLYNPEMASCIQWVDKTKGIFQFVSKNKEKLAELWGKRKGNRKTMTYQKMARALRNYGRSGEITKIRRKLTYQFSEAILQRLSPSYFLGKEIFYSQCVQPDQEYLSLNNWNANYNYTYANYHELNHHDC
# Method in brief: as §1
# [14] = target: ELF4 (Homo sapiens, UniProt Q99607 1-663); settings: protein: recombinant; tags: N-terminal GST; dsDNA, one strand shown
# Sequence of ELF4 (Q99607 whole entry): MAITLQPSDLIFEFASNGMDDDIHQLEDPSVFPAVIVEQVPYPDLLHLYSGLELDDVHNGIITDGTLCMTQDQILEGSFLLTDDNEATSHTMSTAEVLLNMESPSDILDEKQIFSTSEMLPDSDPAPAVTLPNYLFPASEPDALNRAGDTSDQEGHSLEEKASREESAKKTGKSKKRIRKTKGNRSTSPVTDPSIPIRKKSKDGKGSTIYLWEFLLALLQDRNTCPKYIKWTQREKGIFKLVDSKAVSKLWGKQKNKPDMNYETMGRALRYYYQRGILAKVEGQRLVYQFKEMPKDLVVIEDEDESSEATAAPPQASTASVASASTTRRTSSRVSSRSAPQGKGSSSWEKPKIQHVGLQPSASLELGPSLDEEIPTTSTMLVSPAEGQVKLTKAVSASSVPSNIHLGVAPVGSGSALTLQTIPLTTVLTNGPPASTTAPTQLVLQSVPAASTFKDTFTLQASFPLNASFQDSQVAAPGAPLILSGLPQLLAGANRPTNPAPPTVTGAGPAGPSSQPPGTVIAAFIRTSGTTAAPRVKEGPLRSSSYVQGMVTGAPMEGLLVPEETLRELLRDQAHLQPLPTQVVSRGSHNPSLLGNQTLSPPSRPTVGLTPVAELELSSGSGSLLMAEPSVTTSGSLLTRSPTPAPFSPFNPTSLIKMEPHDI
# Method in brief: as §1
# [15] = target: T9, ELK4 (Homo sapiens, UniProt P28324-2 1-405); settings: protein: recombinant; tags: N-terminal GST; dsDNA, one strand shown
# T9 sequence: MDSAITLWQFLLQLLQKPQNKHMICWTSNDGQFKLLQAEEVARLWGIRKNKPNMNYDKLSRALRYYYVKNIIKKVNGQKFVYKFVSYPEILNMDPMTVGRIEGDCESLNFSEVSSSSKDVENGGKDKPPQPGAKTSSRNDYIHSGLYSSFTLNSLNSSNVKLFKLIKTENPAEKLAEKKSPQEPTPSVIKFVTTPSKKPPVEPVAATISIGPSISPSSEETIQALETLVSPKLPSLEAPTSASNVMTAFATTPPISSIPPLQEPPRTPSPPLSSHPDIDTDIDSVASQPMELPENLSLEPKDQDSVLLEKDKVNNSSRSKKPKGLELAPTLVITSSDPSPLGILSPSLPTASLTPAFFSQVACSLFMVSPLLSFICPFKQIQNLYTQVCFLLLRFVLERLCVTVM
# Method in brief: as §1
# [16] = target: T10, ETV2 (Homo sapiens, UniProt O00321 1-342); settings: protein: recombinant; tags: N-terminal GST; dsDNA, one strand shown
# T10 sequence: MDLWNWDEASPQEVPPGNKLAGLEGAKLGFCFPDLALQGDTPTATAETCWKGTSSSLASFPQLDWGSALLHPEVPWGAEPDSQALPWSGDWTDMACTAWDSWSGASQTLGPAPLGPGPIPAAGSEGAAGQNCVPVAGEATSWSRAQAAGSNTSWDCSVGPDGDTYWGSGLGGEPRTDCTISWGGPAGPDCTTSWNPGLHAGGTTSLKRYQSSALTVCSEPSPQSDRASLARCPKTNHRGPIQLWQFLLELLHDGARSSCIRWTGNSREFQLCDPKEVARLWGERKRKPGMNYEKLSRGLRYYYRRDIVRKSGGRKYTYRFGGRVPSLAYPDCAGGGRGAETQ
# Method in brief: as §1
# [17] = target: T11, ELF3 (Homo sapiens, UniProt P78545 1-371); settings: protein: recombinant; tags: N-terminal GST; dsDNA, one strand shown
# T11 sequence: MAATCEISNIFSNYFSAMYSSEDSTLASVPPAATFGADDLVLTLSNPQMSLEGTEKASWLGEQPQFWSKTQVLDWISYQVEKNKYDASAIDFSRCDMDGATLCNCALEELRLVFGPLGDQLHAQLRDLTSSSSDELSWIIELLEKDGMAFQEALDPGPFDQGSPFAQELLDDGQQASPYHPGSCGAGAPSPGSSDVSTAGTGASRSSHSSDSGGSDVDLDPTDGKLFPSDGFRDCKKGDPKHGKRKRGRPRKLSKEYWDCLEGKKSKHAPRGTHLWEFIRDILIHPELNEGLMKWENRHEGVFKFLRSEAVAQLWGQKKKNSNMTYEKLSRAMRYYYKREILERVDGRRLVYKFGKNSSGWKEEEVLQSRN
# Method in brief: as §1
# [18] = target: CRX (Homo sapiens, UniProt O43186 1-299); settings: protein: recombinant; tags: N-terminal GST; dsDNA, one strand shown
# Sequence of CRX (O43186 whole entry): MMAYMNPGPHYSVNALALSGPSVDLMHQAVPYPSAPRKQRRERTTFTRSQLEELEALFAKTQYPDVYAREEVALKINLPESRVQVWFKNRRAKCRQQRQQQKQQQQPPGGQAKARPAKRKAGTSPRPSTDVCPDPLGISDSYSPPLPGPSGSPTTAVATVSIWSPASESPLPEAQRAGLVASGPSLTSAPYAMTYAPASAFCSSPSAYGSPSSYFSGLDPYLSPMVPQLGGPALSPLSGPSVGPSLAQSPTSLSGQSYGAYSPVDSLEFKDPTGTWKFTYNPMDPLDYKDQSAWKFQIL
# Method in brief: as §1
# [19] = target: ETV1 (Homo sapiens, UniProt P50549 1-477); settings: protein: recombinant; tags: N-terminal GST; dsDNA, one strand shown
# Sequence of ETV1 (P50549 whole entry): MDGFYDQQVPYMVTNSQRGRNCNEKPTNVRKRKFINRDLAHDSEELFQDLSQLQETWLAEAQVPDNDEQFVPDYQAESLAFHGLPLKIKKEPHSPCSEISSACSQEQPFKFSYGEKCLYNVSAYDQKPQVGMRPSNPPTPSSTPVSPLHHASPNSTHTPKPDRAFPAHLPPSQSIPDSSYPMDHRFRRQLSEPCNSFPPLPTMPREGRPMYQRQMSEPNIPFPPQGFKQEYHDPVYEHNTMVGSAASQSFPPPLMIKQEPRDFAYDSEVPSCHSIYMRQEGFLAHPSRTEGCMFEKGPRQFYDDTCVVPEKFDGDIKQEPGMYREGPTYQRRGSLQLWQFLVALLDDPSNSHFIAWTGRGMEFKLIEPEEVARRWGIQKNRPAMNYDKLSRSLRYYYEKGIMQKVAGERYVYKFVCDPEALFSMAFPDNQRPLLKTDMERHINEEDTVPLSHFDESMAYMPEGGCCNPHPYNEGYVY
# Method in brief: as §1
sequence,measurement,setting,value
TTCCGG,binding signal,[1],"5.8 fold enrichment (6-mer frequency, TF over GST control)"
same,binding signal,[2],"5.94 fold enrichment (6-mer frequency, TF over GST control)"
same,binding signal,[3],"5.16 fold enrichment (6-mer frequency, TF over GST control)"
same,binding signal,[4],"7.1 fold enrichment (6-mer frequency, TF over GST control)"
same,binding signal,[5],"5.41 fold enrichment (6-mer frequency, TF over GST control)"
same,binding signal,[6],"5.96 fold enrichment (6-mer frequency, TF over GST control)"
same,binding signal,[7],"5.73 fold enrichment (6-mer frequency, TF over GST control)"
same,binding signal,[8],"5.9 fold enrichment (6-mer frequency, TF over GST control)"
same,binding signal,[9],"6.93 fold enrichment (6-mer frequency, TF over GST control)"
same,binding signal,[10],"8.68 fold enrichment (6-mer frequency, TF over GST control)"
same,binding signal,[11],"6.4 fold enrichment (6-mer frequency, TF over GST control)"
same,binding signal,[12],"1.93 fold enrichment (6-mer frequency, TF over GST control)"
same,binding signal,[13],"5.6 fold enrichment (6-mer frequency, TF over GST control)"
same,binding signal,[14],"5.4 fold enrichment (6-mer frequency, TF over GST control)"
same,binding signal,[15],"4.67 fold enrichment (6-mer frequency, TF over GST control)"
same,binding signal,[16],"5.78 fold enrichment (6-mer frequency, TF over GST control)"
same,binding signal,[17],"5.14 fold enrichment (6-mer frequency, TF over GST control)"
same,binding signal,[18],"1.33 fold enrichment (6-mer frequency, TF over GST control)"
same,binding signal,[19],"6.12 fold enrichment (6-mer frequency, TF over GST control)"
